Experimental findings from the supplement of paper PMC7156485 are described below.
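Also: TDF is a line of transformed human dermal fibroblasts of mesenchymal origin.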

The subject of this experiment is HCC1569. Kind of experiment: H1.0 immunofluorescence intensity relative to DMSO (% of DMSO); higher = stronger H1.0 induction, active = 140 or more. Conditions: concentration: 10 µM; 24 h. The method, boiled down:
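Cell number or H1.0 nuclear intensity appears as percent of the plate control, based on the median of replicates. Measurements came from HCC1569 and TDF cells exposed in triplicate to compounds at 10 µM for 24 h at 37 °C, then imaged in six fields per well at ×10. Positional effects were smoothed out of HCC1569 values.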
As to `CC1=NN(c2ccc(C(=O)O)cc2)C(=O)/C1=C\c1ccc(-c2cc(C)c(C)cc2[N+](=O)[O-])o1`, the H1.0 immunofluorescence intensity is 108 (inactive).
For the compound `COc1ccc(CN(CCN(C)C)c2ccccn2)cc1.O=C(O)C=CC(=O)O` [Pyrilamine maleate], the H1.0 immunofluorescence intensity is 100 (inactive).
Regarding `O=C(O)C1=CC(=C(c2ccc(O)c(C(=O)O)c2)c2ccc(O)c(C(=O)O)c2)C=CC1=O` [Aurintricarboxylic acid], the H1.0 immunofluorescence intensity is 85.8 (inactive).
Take `COC(C(=O)C(O)C(C)O)C1Cc2cc3cc(OC4CC(OC5CC(O)C(O)C(C)O5)C(O)C(C)O4)c(C)c(O)c3c(O)c2C(=O)C1OC1CC(OC2CC(OC3CC(C)(O)C(O)C(C)O3)C(O)C(C)O2)C(O)C(C)O1` (centres undefined) [Plicamycin]: the H1.0 immunofluorescence intensity was 126 (inactive).
To `CC(=O)OC1CC2CCC3C(CCC4(C)C3CC([N+]3(C)CCCCC3)C4OC(C)=O)C2(C)CC1N1CCCCC1` (centres undefined) [Vecuronium] belongs 110 (inactive); to `Nc1ccc(-c2cccc3c(=O)cc(N4CCOCC4)oc23)cc1`, 156 (active); to `Cc1cc(C(C)(C)C)c(O)c(C)c1CC1=NCCN1.Cl` [Oxymetazoline hydrochloride], 94.9 (inactive).
Take `c1ccc(-c2n[nH]c3c2oc2ccccc23)cc1`: the H1.0 immunofluorescence intensity is 126 (inactive).
With `CC(C)(C)c1nc2c3cc[nH]c(=O)c3c3cc(F)ccc3c2[nH]1` [JAK Inhibitor I], the H1.0 immunofluorescence intensity is 126 (inactive).
On to `CC1=c2[nH]c3c(c2CCN1)C=CC(=O)C=3.Cl.O.O`, for which the H1.0 immunofluorescence intensity was 144 (active).
Turning to `CC(C)C[C@@H](C(=O)O)c1cc(-c2ccc(C(F)(F)F)cc2)cc(-c2ccc(C(F)(F)F)cc2)c1`, the H1.0 immunofluorescence intensity was 115 (inactive).
As for `CCCCCCCCc1ccc(CCC(N)(CO)CO)cc1.Cl`, the H1.0 immunofluorescence intensity is 173 (active).
`C[C@H](C#Cc1ccc(Cc2ccc(F)cc2)s1)N(O)C(N)=O`: the H1.0 immunofluorescence intensity was 99.7 (inactive).
In the case of `COc1cccc2oc(-c3ccccc3)cc(=O)c12` [5-Methoxyflavone], the H1.0 immunofluorescence intensity is 98.8 (inactive).
Consider `Cl.Cn1c(=O)c(Oc2ccc(F)cc2F)cc2cnc(NC3CCOCC3)nc21`, for which the H1.0 immunofluorescence intensity was 102 (inactive).
`CCCCCC(O)C=CC1C(O)CC(O)C1CC=CCCCC(=O)O` (racemic): the H1.0 immunofluorescence intensity is 99.4 (inactive).
In the case of `CC(C)(C=O)Cc1cc(C(C)(C)C)c(O)c(C(C)(C)C)c1`, the H1.0 immunofluorescence intensity is 97.1 (inactive).
Consider `C[C@H](c1ccc(F)cc1CCCC(=O)O)N(c1cc(F)ccc1F)S(=O)(=O)c1ccc(Cl)cc1`, for which the H1.0 immunofluorescence intensity is 111 (inactive).
Take `NC(C(=O)O)C1CC1C(=O)O` [(2S,1'S,2'S)-2-(carboxycyclopropyl)glycine]: the H1.0 immunofluorescence intensity was 83.4 (inactive).
For the compound `CCCCC1=NC2(CCCC2)C(=O)N1Cc1ccc(-c2ccccc2-c2nn[nH]n2)cc1`, the H1.0 immunofluorescence intensity was 88.4 (inactive).
For `c1ccc(-c2[nH]ncc2-c2ccnc3ccccc23)nc1`, the H1.0 immunofluorescence intensity is 102 (inactive).
Then `CC1OC(OCC2OC(Oc3c(-c4ccc(O)c(O)c4)oc4cc(O)cc(O)c4c3=O)C(O)C(O)C2O)C(O)C(O)C1O` (centres undefined) [Rutin], with 88 (inactive).
For `Oc1cc(O)c2c(c1)OC(c1ccc(O)c(O)c1)C(O)C2` (single isomer, unassigned; (-)) [(-)-Epicatechin], the H1.0 immunofluorescence intensity was 89.2 (inactive).
With `COc1ccc(S(=O)(=O)N2CCC[C@H]2C(=O)Nc2cc(C)cc(C)c2)cc1`, the H1.0 immunofluorescence intensity was 102 (inactive).
For `Nc1ncnc2c1ncn2C1CCCC1` [9-cyclopentyladenine], the H1.0 immunofluorescence intensity was 84.6 (inactive).
On to `CC1(NC(=O)CBr)CCC(C(C)(C)NCC(O)COc2cccc3[nH]ccc23)CC1` (racemic), for which the H1.0 immunofluorescence intensity was 103 (inactive).
As for `COc1ccc2c(c1)c(CC(=O)OCC(=O)O)c(C)n2C(=O)c1ccc(Cl)cc1` [Acemetacin], the H1.0 immunofluorescence intensity was 104 (inactive).
As to `COc1c(O)cc(O)c2c(=O)cc(-c3ccccc3)oc12` [Wogonin], the H1.0 immunofluorescence intensity was 85.8 (inactive).
To `CCC1C(=O)OCC1Cc1cncn1C.O=[N+]([O-])O` (centres undefined) [Pilocarpine nitrate] belongs 107 (inactive); to `NC(Cc1cccc(-c2ccccc2CP(=O)(O)O)c1)C(=O)O` (stereo not drawn) [Phenylbenzene-omega-phosphono-alpha-amino acid], 105 (inactive).
In the case of `CNC1C(OC2C(OC3C(O)C(O)C(N=C(N)N)C(O)C3N=C(N)N)OC(C)C2(O)C=O)OC(CO)C(O)C1O` (centres undefined) [Streptomycin], the H1.0 immunofluorescence intensity is 89 (inactive).
Turning to `N#Cc1ccc(C(c2ccc(C#N)cc2)n2cncn2)cc1` [Letrozole], the H1.0 immunofluorescence intensity was 102 (inactive).
Take `O=C1OC(C(O)CO)C(O)=C1O` (centres undefined) [Ascorbic acid]: the H1.0 immunofluorescence intensity was 95.2 (inactive).
Take `CC(C)S(=O)(=O)N[C@H]1CCOC[C@@H]1c1ccc(-c2ccc(C#N)s2)cc1`: the H1.0 immunofluorescence intensity was 104 (inactive).
For the compound `Cc1ccc(=O)n(-c2ccccc2)c1` [Pirfenidone], the H1.0 immunofluorescence intensity is 92.5 (inactive).
As for `Cc1cccc(C)c1OCC(N)C(C)C.I` (centres undefined), the H1.0 immunofluorescence intensity was 94.3 (inactive).
To `COc1cc(C(O)CO)ccc1OS(=O)(=O)[O-].[K+]` (centres undefined) [MHPG sulfate potassium] belongs 121 (inactive); to `COc1cc(Br)c(Nc2nc(-c3c(C)nc4ncccn34)cs2)c(Br)c1`, 199 (active).
To `CC(C)(C)c1ccc(S(=O)(=O)NCc2ccc(C(=O)Nc3cccnc3)cc2)cc1` belongs 107 (inactive).
